Test results from ChEMBL document CHEMBL1961873, “Compounds: GSK PKIS; Assays: Nanosyn kinase panel” (2012).

Columns and labels:
[1] = target: T1, Inhibitor of nuclear factor kappa-B kinase subunit epsilon (Homo sapiens) (UniProt Q14164); conditions: at 1 µM;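 note: reported values are averaged percent inhibition figures against human IKKε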
T1 sequence (whole entry): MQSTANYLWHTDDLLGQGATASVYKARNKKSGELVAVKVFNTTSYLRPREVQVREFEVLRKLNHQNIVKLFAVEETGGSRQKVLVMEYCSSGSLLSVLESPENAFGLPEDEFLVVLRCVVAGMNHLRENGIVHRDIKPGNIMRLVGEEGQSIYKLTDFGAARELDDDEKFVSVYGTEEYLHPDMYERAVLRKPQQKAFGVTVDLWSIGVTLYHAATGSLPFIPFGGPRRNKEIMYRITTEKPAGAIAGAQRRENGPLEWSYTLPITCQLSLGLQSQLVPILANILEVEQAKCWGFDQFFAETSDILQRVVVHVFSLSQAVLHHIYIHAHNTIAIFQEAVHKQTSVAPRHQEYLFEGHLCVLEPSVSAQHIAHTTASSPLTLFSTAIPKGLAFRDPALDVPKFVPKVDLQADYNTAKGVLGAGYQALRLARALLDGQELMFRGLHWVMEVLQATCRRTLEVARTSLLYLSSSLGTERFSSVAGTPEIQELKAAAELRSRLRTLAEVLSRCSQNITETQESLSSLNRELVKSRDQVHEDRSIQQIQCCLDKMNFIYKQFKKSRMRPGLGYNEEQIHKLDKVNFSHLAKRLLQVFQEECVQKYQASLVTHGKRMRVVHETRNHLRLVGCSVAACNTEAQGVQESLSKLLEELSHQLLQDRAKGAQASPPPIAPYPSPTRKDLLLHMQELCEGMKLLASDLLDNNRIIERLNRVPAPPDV

[2] = target: T2, Serine/threonine-protein kinase Nek1 (Homo sapiens) (UniProt Q96PY6); conditions: at 0.1 µM
T2 sequence (whole entry): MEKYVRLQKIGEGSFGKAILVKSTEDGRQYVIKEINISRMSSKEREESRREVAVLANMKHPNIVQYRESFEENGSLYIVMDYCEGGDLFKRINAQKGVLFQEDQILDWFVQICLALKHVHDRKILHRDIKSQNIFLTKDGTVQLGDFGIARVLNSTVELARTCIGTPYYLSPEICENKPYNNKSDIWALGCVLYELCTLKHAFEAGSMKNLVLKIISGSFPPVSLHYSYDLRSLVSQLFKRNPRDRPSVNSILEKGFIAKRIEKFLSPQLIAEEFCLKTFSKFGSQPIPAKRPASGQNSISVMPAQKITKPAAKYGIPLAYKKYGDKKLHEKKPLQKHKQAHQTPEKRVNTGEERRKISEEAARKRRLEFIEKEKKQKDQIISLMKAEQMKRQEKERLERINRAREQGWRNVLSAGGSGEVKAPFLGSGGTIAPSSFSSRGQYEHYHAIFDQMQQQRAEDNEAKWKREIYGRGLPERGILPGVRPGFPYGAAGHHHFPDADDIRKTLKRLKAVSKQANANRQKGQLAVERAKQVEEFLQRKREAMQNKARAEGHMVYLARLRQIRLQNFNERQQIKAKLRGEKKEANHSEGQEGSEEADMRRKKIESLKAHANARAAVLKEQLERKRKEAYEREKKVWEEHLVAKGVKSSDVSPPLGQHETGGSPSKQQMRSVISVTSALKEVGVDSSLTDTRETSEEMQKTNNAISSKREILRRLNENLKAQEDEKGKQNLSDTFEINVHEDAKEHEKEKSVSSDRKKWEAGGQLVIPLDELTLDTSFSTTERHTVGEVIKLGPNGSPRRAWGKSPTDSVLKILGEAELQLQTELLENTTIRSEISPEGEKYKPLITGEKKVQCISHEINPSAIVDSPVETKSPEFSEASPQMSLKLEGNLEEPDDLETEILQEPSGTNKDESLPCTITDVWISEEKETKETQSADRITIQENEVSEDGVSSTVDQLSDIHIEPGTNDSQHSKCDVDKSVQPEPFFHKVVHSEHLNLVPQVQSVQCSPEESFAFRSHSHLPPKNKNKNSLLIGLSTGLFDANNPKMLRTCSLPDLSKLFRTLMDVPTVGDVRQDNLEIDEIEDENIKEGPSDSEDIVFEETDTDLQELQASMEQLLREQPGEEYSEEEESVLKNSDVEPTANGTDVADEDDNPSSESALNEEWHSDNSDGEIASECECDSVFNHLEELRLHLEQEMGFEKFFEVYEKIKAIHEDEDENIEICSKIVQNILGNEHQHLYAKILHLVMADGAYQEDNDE

[3] = target: T2, Serine/threonine-protein kinase Nek1 (Homo sapiens); conditions: at 1 µM
[4] = target: T3, Serine/threonine-protein kinase Nek2 (Homo sapiens) (UniProt P51955); conditions: at 0.1 µM
T3 sequence (whole entry): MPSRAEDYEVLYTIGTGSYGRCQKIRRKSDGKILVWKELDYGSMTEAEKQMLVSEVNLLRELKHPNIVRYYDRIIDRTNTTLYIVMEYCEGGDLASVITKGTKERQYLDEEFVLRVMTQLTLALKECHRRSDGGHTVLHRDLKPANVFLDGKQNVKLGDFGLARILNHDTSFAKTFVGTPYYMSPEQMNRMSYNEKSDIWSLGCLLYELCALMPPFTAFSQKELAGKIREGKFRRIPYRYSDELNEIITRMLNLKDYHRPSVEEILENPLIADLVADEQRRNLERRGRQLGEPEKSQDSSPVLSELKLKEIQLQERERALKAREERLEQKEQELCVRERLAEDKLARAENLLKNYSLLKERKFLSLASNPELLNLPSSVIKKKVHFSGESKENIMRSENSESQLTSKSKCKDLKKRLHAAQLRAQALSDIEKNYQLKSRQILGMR

[5] = target: T3, Serine/threonine-protein kinase Nek2 (Homo sapiens); conditions: at 1 µM
[6] = target: Serine/threonine-protein kinase Nek6 (Homo sapiens) (UniProt Q9HC98); conditions: at 0.1 µM
[7] = target: Serine/threonine-protein kinase Nek6 (Homo sapiens) (UniProt Q9HC98); conditions: at 1 µM
[8] = target: Serine/threonine-protein kinase Nek7 (Homo sapiens) (UniProt Q8TDX7); conditions: at 0.1 µM
[9] = target: Serine/threonine-protein kinase Nek7 (Homo sapiens) (UniProt Q8TDX7); conditions: at 1 µM
[10] = target: T4, Serine/threonine-protein kinase Nek9 (Homo sapiens) (UniProt Q8TD19); conditions: at 0.1 µM
T4 sequence (whole entry): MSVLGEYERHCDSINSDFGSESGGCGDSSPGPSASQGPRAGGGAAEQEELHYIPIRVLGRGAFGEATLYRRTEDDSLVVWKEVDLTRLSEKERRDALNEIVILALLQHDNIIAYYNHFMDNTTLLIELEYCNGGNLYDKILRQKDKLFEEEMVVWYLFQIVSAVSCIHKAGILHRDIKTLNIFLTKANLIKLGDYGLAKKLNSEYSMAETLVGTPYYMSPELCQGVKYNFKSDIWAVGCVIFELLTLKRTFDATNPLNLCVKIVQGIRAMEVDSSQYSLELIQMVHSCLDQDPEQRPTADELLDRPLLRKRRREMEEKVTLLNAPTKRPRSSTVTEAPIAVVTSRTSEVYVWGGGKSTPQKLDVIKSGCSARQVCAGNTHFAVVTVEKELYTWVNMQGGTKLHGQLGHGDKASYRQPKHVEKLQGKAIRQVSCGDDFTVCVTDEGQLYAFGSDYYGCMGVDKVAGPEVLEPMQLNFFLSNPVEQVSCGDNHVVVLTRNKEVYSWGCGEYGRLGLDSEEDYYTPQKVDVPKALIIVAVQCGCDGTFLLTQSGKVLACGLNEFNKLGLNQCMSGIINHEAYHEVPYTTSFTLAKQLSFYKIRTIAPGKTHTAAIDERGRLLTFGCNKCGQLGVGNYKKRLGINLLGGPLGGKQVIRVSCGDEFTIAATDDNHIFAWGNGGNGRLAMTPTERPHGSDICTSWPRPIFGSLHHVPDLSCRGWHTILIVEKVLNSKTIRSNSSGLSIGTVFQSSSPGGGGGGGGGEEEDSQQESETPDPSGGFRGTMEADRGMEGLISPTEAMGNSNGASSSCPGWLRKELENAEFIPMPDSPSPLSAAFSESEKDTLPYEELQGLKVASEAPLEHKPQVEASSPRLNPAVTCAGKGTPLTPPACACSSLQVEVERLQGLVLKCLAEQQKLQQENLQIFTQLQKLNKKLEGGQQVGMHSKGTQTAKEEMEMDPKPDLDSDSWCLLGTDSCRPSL

[11] = target: T4, Serine/threonine-protein kinase Nek9 (Homo sapiens); conditions: at 1 µM
[12] = target: Serine/threonine-protein kinase PLK1 (Homo sapiens) (UniProt P53350); conditions: at 0.1 µM
[13] = target: Serine/threonine-protein kinase PLK1 (Homo sapiens) (UniProt P53350); conditions: at 1 µM
[14] = target: T5, Dual specificity protein kinase TTK (Homo sapiens) (UniProt P33981); conditions: at 0.1 µM
T5 sequence (whole entry): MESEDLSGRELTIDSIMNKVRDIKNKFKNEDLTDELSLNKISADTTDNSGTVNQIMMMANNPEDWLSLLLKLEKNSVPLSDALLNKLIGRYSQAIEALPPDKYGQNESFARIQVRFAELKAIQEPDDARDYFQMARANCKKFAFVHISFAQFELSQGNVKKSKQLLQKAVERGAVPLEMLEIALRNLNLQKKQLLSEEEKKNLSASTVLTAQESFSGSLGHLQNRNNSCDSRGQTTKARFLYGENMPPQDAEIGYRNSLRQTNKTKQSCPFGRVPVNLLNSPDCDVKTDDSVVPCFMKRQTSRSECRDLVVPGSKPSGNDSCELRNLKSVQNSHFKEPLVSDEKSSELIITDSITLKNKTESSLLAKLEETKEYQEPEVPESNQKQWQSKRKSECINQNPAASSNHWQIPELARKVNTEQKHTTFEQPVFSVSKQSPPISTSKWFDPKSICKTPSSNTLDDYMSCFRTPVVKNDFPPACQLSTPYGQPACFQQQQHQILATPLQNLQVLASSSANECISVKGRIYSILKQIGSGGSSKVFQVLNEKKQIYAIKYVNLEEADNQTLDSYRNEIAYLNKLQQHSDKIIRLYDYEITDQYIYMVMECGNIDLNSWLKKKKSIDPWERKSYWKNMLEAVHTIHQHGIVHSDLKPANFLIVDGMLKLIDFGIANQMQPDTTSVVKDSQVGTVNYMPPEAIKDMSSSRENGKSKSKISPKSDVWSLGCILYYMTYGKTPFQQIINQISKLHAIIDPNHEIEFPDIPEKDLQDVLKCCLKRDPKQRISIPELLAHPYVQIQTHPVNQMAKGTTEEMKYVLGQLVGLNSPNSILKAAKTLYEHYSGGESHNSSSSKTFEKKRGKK

[15] = system: T6, Receptor-type tyrosine-protein kinase FLT3 (Homo sapiens), P36888 [D835Y]; conditions: at 1 µM
T6 sequence (whole entry): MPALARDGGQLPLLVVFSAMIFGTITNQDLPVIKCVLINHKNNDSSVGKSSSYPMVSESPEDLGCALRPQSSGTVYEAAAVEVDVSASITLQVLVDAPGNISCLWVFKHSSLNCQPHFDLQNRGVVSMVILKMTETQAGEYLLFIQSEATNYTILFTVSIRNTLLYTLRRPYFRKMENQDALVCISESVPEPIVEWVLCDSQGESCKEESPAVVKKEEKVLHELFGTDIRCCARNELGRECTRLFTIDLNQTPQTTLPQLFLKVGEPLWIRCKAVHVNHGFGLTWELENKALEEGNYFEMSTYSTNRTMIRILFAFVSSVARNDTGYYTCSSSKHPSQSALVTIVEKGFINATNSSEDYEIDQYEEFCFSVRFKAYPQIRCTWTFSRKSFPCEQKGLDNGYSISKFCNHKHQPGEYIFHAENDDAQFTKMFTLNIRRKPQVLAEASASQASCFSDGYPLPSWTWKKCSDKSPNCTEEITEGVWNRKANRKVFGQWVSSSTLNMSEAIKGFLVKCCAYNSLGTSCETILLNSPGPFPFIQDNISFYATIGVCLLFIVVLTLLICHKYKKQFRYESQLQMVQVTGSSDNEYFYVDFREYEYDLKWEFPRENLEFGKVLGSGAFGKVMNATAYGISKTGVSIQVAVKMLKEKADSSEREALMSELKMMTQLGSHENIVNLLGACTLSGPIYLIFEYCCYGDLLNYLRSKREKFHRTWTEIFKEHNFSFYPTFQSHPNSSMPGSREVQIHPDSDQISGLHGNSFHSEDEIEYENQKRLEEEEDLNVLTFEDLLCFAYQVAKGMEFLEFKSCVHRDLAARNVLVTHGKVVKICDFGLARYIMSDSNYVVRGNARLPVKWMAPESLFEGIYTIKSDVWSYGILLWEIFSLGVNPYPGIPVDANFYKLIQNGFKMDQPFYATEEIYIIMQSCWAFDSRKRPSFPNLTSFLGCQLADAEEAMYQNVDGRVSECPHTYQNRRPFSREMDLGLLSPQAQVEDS

[16] = target: Vascular endothelial growth factor receptor 3 (Homo sapiens) (UniProt P35916); conditions: at 0.1 µM
[17] = target: Vascular endothelial growth factor receptor 3 (Homo sapiens) (UniProt P35916); conditions: at 1 µM
[18] = target: Macrophage colony-stimulating factor 1 receptor (Homo sapiens) (UniProt P07333); conditions: at 0.1 µM
[19] = target: Macrophage colony-stimulating factor 1 receptor (Homo sapiens) (UniProt P07333); conditions: at 1 µM
[20] = target: Tyrosine-protein kinase Fyn (Homo sapiens) (UniProt P06241); conditions: at 0.1 µM
Chain of Tyrosine-protein kinase Fyn (Homo sapiens) (P06241 2-537 limits assumed): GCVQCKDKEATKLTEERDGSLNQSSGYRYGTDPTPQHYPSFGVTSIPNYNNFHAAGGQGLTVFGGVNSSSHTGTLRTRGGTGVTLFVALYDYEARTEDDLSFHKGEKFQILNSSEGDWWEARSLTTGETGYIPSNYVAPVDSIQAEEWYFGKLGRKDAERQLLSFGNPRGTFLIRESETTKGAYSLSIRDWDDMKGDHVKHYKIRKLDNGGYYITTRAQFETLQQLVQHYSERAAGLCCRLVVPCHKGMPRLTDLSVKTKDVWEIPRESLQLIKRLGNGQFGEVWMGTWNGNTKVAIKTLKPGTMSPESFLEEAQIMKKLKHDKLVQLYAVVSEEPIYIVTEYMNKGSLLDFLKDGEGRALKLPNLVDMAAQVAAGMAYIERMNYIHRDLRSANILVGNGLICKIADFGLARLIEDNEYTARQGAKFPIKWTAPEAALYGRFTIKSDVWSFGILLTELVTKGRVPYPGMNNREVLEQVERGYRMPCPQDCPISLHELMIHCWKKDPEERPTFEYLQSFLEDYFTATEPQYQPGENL

Chain of Serine/threonine-protein kinase Nek7 (Homo sapiens) (Q8TDX7 whole entry, looked up): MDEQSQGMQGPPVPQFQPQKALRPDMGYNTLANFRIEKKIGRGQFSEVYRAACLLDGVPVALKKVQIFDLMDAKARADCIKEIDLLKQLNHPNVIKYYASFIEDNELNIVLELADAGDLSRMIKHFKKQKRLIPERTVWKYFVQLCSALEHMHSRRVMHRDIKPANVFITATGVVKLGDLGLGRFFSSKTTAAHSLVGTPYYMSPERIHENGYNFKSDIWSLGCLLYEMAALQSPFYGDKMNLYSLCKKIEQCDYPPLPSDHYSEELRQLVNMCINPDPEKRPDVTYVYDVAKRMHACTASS
Chain of Vascular endothelial growth factor receptor 3 (Homo sapiens) (P35916 whole entry): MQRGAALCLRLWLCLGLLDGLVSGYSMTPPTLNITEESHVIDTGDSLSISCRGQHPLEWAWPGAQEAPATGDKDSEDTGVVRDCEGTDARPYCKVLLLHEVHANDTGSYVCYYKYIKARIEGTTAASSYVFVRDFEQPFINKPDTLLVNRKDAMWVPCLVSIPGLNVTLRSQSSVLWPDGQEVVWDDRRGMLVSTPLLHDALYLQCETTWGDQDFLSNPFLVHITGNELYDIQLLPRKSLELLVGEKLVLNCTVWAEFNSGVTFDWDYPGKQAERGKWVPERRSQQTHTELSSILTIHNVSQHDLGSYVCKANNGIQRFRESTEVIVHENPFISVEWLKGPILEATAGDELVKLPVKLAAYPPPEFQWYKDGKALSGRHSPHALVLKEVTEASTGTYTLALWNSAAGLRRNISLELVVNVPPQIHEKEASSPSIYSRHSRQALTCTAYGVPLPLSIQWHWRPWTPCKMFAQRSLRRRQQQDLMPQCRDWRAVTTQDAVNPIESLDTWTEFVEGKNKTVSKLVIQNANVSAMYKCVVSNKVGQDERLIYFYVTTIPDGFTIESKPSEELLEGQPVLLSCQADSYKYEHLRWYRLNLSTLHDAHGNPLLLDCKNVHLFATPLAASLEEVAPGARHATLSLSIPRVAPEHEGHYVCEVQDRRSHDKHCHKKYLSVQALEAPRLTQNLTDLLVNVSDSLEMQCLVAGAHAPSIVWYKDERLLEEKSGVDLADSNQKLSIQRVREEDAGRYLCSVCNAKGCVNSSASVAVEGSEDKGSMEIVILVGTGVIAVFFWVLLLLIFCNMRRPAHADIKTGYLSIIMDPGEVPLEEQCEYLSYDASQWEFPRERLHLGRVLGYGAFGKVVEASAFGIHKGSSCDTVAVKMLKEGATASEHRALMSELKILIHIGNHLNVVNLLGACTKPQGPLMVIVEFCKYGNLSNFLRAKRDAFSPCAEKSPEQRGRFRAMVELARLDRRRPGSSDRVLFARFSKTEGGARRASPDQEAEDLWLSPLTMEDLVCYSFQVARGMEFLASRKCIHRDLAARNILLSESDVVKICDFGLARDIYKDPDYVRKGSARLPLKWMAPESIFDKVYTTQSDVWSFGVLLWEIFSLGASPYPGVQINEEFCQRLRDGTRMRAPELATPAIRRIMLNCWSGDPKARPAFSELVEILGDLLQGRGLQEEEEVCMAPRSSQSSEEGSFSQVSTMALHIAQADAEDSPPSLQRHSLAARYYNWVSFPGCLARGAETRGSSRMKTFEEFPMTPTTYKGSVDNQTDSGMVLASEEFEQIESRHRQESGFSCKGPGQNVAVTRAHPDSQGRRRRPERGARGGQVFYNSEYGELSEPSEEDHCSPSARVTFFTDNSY
Chain of Macrophage colony-stimulating factor 1 receptor (Homo sapiens) (P07333 whole entry): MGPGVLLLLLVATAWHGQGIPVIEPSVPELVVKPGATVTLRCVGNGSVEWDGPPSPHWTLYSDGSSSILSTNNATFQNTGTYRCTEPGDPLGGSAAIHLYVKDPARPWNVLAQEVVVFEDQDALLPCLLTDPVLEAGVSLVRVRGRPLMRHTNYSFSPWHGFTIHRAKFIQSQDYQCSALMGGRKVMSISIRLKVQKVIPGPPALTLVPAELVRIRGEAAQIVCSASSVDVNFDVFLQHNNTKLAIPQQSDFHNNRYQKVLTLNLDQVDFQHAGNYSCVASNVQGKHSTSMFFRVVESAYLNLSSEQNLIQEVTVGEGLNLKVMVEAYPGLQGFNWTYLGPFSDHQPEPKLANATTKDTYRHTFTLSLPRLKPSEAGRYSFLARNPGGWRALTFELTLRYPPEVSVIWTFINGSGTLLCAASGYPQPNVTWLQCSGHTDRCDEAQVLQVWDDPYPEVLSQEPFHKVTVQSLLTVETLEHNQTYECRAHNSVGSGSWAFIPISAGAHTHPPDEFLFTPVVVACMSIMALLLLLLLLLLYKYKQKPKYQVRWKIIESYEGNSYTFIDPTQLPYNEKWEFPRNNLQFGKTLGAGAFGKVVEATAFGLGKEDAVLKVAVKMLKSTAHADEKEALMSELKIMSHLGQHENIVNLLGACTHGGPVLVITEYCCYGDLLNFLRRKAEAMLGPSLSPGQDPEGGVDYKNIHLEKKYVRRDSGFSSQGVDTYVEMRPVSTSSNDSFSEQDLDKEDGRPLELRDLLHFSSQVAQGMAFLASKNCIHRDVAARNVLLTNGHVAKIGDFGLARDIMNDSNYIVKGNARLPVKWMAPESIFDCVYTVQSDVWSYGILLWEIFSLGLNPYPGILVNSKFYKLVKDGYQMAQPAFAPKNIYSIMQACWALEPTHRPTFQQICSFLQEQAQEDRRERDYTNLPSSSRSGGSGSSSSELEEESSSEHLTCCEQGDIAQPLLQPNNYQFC
Chain of Serine/threonine-protein kinase PLK1 (Homo sapiens) (P53350 whole entry): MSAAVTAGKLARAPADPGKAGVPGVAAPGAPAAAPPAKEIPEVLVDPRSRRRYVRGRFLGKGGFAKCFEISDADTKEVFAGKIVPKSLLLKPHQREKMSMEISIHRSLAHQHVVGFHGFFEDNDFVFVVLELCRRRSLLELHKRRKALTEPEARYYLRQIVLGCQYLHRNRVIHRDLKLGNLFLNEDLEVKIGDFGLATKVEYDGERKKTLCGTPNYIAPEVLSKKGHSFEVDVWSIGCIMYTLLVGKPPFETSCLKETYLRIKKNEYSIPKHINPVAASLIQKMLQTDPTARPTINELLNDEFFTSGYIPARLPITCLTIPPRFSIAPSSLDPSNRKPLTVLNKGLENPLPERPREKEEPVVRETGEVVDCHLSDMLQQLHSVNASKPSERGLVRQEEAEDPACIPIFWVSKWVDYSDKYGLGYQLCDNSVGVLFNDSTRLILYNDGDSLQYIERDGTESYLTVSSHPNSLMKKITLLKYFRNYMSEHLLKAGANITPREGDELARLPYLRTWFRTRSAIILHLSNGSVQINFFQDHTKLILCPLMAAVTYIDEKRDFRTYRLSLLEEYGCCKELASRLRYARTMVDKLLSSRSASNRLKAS
Chain of Serine/threonine-protein kinase Nek6 (Homo sapiens) (Q9HC98 whole entry): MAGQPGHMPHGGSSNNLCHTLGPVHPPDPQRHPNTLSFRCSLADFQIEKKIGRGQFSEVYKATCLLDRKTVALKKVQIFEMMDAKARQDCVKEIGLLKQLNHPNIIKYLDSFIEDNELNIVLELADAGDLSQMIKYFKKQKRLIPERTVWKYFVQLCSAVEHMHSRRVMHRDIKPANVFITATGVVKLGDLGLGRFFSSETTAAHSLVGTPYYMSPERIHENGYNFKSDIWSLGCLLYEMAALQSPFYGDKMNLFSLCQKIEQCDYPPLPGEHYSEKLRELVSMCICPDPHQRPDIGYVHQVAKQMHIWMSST

In the case of `CNC(=O)c1cccc(C#Cc2cncnc2Nc2ccc(OCc3cccc(F)c3)c(Cl)c2)c1`, the inhibition [1] is reported as 1.01%, the inhibition [2] is reported as -0.52% and the inhibition [3] is reported as -1.06%. It also gave an inhibition [4] of 0.09%, an inhibition [5] of -0.96% and an inhibition [6] of 1.08%. The inhibition [7] was 1.68%, the inhibition [8] was 0.01% and the inhibition [9] was 0.48%. The inhibition [10] was 0.64%, the inhibition [11] was 4.28% and the inhibition [12] was -0.42%. It also gave an inhibition [13] of 0.52%, an inhibition [14] of 3.66% and an inhibition [15] of 0.94%. It also gave an inhibition [16] of -2.07%, an inhibition [17] of 3.4% and an inhibition [18] of 1.48%. For the same compound, the inhibition [19] was 7.16% and the inhibition [20] was 1.46%.
